Assay results as given in PubChem BioAssay.
Unmarked numbers belong to inactive results. The rule behind the calls is not given here.

Each compound was assayed against Pantothenate synthetase (Mycobacterium tuberculosis (strain ATCC 25618 / H37Rv)) (UniProt P9WIL5) (assay: Coupled enzyme confirmation of inhibitors against recombinant Mtb PanC (AID 375;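 note: 0% = full reaction with vehicle and 100% = no enzyme background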)). Conditions: coupled enzyme assay; at 10 µM, stronger effect = higher value.
Sequence of Pantothenate synthetase (Mycobacterium tuberculosis (strain ATCC 25618 / H37Rv)) (P9WIL5 whole entry, looked up): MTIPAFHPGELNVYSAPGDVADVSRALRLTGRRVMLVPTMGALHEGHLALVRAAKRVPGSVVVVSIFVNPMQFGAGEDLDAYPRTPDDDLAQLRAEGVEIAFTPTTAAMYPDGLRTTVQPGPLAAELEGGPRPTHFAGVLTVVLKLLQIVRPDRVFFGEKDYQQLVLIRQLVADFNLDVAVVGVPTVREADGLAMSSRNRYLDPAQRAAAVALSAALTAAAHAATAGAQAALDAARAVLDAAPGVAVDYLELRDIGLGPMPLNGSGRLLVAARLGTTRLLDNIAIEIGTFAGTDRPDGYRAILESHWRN

First: O=C(COc1cccc(Oc2ccccc2)c1)Nc1ncccn1
Second: O=C(CSc1nnc2ccccn12)c1ccccc1
The inhibition of the first is higher: 2% for the first, 0% for the second.

Compared with `COCCOC(=O)C1=C(C)NC(=O)CC1c1cc2c(cc1Br)OCO2` (stereo not given), `CN1C(=O)CC(C(=O)Nc2ccc(F)cc2)SC1=Nc1ccc2c(c1)OCO2` (stereo not given) is lower in inhibition: 1% for the first, 0% for the second.

`CCOCCCNC(=O)C1CCCN(S(=O)(=O)CC)C1` (stereo not given) and `COc1ccc(NC(=O)C2CCCCN2S(=O)(=O)c2ccc(F)cc2)cc1` (stereo not given) are the same in inhibition: 0% for the first, 0% for the second.

`COc1ccc(-c2nc(SC)n(S(=O)(=O)c3ccccc3)n2)cc1` and `COc1cccc(C2CC(c3ccc(F)cc3)Nc3nc(N)nn32)c1` (stereo not given) are the same in inhibition: 0% for the first, 0% for the second.

Going from `COc1ccc(N2CCN(C(=O)CCNS(=O)(=O)c3ccc(Br)s3)CC2)cc1` to `COc1ccccc1NC(=O)NCCCN1CCN(c2cccc(Cl)c2)CC1`, the inhibition falls from 3% to 2%.

First: COc1cc(OC)cc(C(=O)N2CCN(C(=O)c3ccc(OC)c(OC)c3)CC2)c1
Second: COc1ccc(/C=C/C(=O)Nc2ccccc2C(=O)O)cc1OC
The inhibition of the first is higher: 1% for the first, 0% for the second.

First: C1=CC2CC1CC2CN1CCN(c2ccccc2)CC1 (stereo not given)
Second: CN1CCN(c2nc(-c3ccncc3)nc3ccccc23)CC1
The inhibition of the first is higher: 5% for the first, 0% for the second.

Compared with `COc1ccc2c(c1)CCc1cc(C(=O)N3CCN(c4ccc(N5CCOCC5)nn4)CC3)sc1-2`, `O=C(NCc1ccco1)C1CCN(c2ccc(N3CCOCC3)nn2)CC1` is lower in inhibition: 2% for the first, 0% for the second.

Compared with `COC(=O)c1c(NC(=O)C2CC=CCC2C(=O)O)sc(C(N)=O)c1C` (stereo not given), `CCOC(=O)c1cccc(NC(=O)CSc2nc3ccccc3c(=O)n2CC)c1` is lower in inhibition: 1% for the first, 0% for the second.

`Cc1cccc(NC(=O)CCCCCN2C(=O)c3ccccc3C2=O)n1` and `CCCCN(CC)CCCNC(=O)c1cc2c(=O)n(C)c3ccccc3c2n1C` are the same in inhibition: 0% for the first, 0% for the second.

Compared with `O=C1CC(c2ccccc2)CC(O)=C1C=NCCCN1CCOCC1` (stereo not given), `O=C(Nc1ccccc1)C1=C(O)CC(c2ccoc2)CC1=Nc1ccccc1` (stereo not given) is lower in inhibition: 5% for the first, 0% for the second.

Going from `CN(Cc1ccccc1)Cc1nc2c(c(=O)n(C)c(=O)n2C)n1Cc1ccc(Cl)cc1` to `O=C(c1ccco1)N1CCN(c2c(-c3ccccc3)c3cc(Cl)ccc3[nH]c2=O)CC1`, the inhibition rises from 0% to 5%.

`CC12CCC(C(=O)N3CCCCC3)(CC1=O)C2(C)C` (stereo not given) and `O=C(OC1CCOC1=O)c1ccc(S(=O)(=O)N2CCCCCC2)cc1` (stereo not given) are the same in inhibition: 0% for the first, 0% for the second.

`CCCCSc1nc2c(cnn2-c2ccc(Cl)cc2)c(=O)[nH]1` and `COc1ccc(-n2ncc3c(N4CCN(c5cccc(C)c5C)CC4)ncnc32)cc1` are the same in inhibition: 0% for the first, 0% for the second.

Compared with `O=C(C1CC1)N(Cc1ccco1)c1nc(-c2ccccc2)cs1`, `O=C(Cc1cccs1)Nc1nnc(CCc2ccccc2)s1` is lower in inhibition: 1% for the first, 0% for the second.

`COc1ccccc1Nc1nc(N)nc(CN2CCN(c3ccccc3F)CC2)n1` and `O=C(CSc1nnc(Cn2c(=O)sc3ccccc32)n1-c1ccccc1)NCC1CCCO1` (stereo not given) are the same in inhibition: 0% for the first, 0% for the second.

First: OCCNCCCCOc1ccccc1F
Second: Cc1noc(COc2ccccc2OCC(O)CNC(C)(C)C)n1 (stereo not given)
The inhibition of the first is lower: 0% for the first, 4% for the second.

First: CCCOc1cc(C)c(S(=O)(=O)N2CCN(C)CC2)cc1C
Second: Cc1ccc(S(=O)(=O)c2cc3c(=O)n4ccccc4nc3n(CC3CCCO3)c2=N)cc1C (stereo not given)
The inhibition of the first is higher: 4% for the first, 0% for the second.

`COc1cc(/C=N/n2cnnc2)ccc1OCC(=O)N1CCOCC1` and `CCOC(=O)C1=C(C)Nc2ncnn2C1c1cc(OC)ccc1OC` (stereo not given) are the same in inhibition: 0% for the first, 0% for the second.

`Cc1cc(NC(=O)C23CCC(C)(c4nc5cc(Cl)c(Cl)cc5nc42)C3(C)C)no1` (stereo not given) and `Cc1cc(C(=O)OCCO)c(C#N)c(N)n1` are the same in inhibition: 0% for the first, 0% for the second.
